Compound activity from PubChem.
Rows were chosen to be rich in hits. Some 3.4% of all compounds tested hit in one or more screens of this group.
HGIII-sPLA2 inh: human group III sPLA2 inhibitors, primary screen, biochemical, QFRET, BODIPY PC-A2 liposome substrate | Group 3 secretory phospholipase A2 (Homo sapiens), Q9NZ20 | QFRET BODIPY PC-A2 liposome hydrolysis, fluorescence | inhibition, % at 12.2 µM | 370,000 tested, 0.56% active | AID 743126, 2013;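 active means inhibition above mean plus 3 SD of compounds lying within the high and low control bounds, cut at about 19% in these data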
Target sequence (Q9NZ20 whole entry, looked up): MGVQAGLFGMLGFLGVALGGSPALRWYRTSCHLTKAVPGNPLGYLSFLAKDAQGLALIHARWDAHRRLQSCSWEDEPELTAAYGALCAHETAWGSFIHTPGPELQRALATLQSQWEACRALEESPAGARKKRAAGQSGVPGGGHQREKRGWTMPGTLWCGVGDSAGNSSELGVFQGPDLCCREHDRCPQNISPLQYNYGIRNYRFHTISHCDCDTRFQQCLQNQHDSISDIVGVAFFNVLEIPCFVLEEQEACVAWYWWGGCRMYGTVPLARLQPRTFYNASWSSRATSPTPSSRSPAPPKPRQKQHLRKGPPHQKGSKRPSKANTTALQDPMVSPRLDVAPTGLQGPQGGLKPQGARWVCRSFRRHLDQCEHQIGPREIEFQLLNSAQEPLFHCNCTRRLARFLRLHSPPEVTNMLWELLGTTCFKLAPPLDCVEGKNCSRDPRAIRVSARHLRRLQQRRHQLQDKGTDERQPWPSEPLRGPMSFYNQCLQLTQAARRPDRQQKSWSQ
ADAM10 inh: human ADAM10 inhibitors, primary screen, biochemical, QFRET, HTS; 370,000 tested, 0.62% active; inhibition, % at 7 µM; Disintegrin and metalloproteinase domain-containing protein 10 (Homo sapiens), O14672; AID 720582, 2013; recombinant ADAM10, EDANS/DABCYL FRET peptide cleavage, 3 h;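 active means inhibition above a per-campaign cutoff equal to the mean of compounds falling between control-based bounds plus 3 SD, cut at about 20% in these data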
CendR NRP1 mod: modulators of CendR peptide binding to NRP-1, primary screen, biochemical, fluorescence polarization, uHTS. AID 602438, 2012. inhibition, % at 25 µM. FAM-RPARPAR peptide binding to NRP-1. 360,000 tested, 0.85% active;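 active means inhibition or corrected inhibition above about 18%, plus a signal ratio from 0.5 to 1.5, limit read from the data, passing the limit was not always enough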
ADAM17 inh: ADAM17 inhibitors, primary screen, biochemical, QFRET; Disintegrin and metalloproteinase domain-containing protein 17 (Homo sapiens), P78536; recombinant ADAM17, EDANS/DABCYL FRET peptide cleavage; inhibition, % at 6.95 µM; 370,000 tested, 0.83% active; AID 720648, 2013;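 active means inhibition above the mean of compounds lying between control limits plus 3 SD, set per campaign, cut at about 8.5% in these data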
KLK7 zymogen act: proKLK7 zymogen activators, primary screen, biochemical, fluorescence intensity. Kallikrein-7 (Homo sapiens), P49862. purified proKLK7, EDANS-DABCYL substrate fluorescence; 100% is mature enzyme control, 0% vehicle. activation, % at 7 µM. 370,000 tested, 0.9% active;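 active means activation above the mean of all tested compounds plus 3 SD, computed per campaign excluding outliers beyond control limits, cut at about 13% in these data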
hGIII sPLA2 conf: human group III sPLA2 inhibitors, confirmation, biochemical, QFRET, triplicate | shares compounds with HGIII-sPLA2 inh | recombinant hGIII-sPLA2, BODIPY PC-A2 QFRET fluorescence | inhibition, % at 12.2 µM | 2,000 tested, 34% active;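 active means mean inhibition across triplicates above the hit cutoff set in the earlier primary screen, cut at about 19% in these data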
535nm interf: 535nm fluorescence optical interference, confirmation, artefact control for HGIII-sPLA2 inhibitor project, biochemical, QFRET; shares compounds with HGIII-sPLA2 inh; BODIPY FL product fluorescence interference; inhibition, % at 12.2 µM; 2,000 tested, 8.5% active; AID 743282, 2014;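 active means average inhibition above the solvent-only control mean plus 3 SD, cut at about 6% in these data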
535nm interf DR: 535nm fluorescence optical interference, dose response, artefact control for HGIII-sPLA2 inhibitor project, biochemical, QFRET. shares compounds with HGIII-sPLA2 inh. 240 tested, under 10 active. BODIPY FL product fluorescence interference, cell-free. IC50, µM;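 active means IC50 at or below 10 µM; inactive means IC50 above 10 µM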
Large screens that a line does not name were inactive (follow-up assays come after a bar, where shown).

COc1cccc(N=Nc2ccc(O)c3ncccc23)c1	HGIII-sPLA2 inh 25 | hGIII sPLA2 conf 51 | 535nm interf 14
CC12CCC(C(=O)N(CSC(=S)N/N=C\c3ccccc3O)C1=O)C2(C)C (centres undefined)	HGIII-sPLA2 inh 28 | hGIII sPLA2 conf 36 | 535nm interf inactive
COc1cc(O)c(C(CC(=O)N2CCCC(C)C2)c2ccccc2)c(OC)c1 (centres undefined)	none (no result: CendR NRP1 mod, KLK7 zymogen act)
CCCCCC[C@@H](CCCc1ccccc1OC)CN(CCCC)S(C)(=O)=O	none (no result: CendR NRP1 mod)
Cc1cc(SCC(=O)NN=C2CCN(C(C)C)CC2)c(C)cc1Br	HGIII-sPLA2 inh 22 | hGIII sPLA2 conf inactive | 535nm interf inactive
O=C(NC(=S)NCCN1CCOCC1)c1ccc(Cl)cc1Cl	HGIII-sPLA2 inh 21 | hGIII sPLA2 conf inactive | 535nm interf inactive
Cc1ccc(S(=O)(=O)N(C)CCCC(=O)Nc2ccccn2)cc1	HGIII-sPLA2 inh 20 | hGIII sPLA2 conf inactive | 535nm interf inactive
C/C(=N\NC(=O)c1nnn(-c2nonc2N)c1-c1ccccc1)c1ccccc1O	HGIII-sPLA2 inh 26.4 | hGIII sPLA2 conf 30.4 | 535nm interf inactive | 535nm interf DR inactive
CC(C)(C)c1ccc(S(=O)(=O)N2CCCC(C(=O)NCCN3CCC(Cc4ccccc4)CC3)C2)cc1 (centres undefined)	none (no result: CendR NRP1 mod)
CC1(C)CC2C1CCC1(O)CC2(C)CCC1N(O)c1ccc(C(=O)NCCO)cn1 (centres undefined)	HGIII-sPLA2 inh 21 | hGIII sPLA2 conf 24 | 535nm interf inactive
COc1cc(C(=O)NNC(=S)NC(=O)c2ccc(Cl)cc2)cc(OC)c1OC	HGIII-sPLA2 inh 26 | hGIII sPLA2 conf 30 | 535nm interf inactive | 535nm interf DR inactive
CCOC(=O)[C@H]1[C@H]2COc3cc(OC)ccc3[C@@H]2N2C(=O)c3cc(OC)ccc3NC(=O)[C@@]12C	HGIII-sPLA2 inh 26 | hGIII sPLA2 conf inactive | 535nm interf inactive
c1ccc(OC2CCN(c3ncnc4sccc34)CC2)cc1	none (no result: CendR NRP1 mod, KLK7 zymogen act)
Oc1cccc(/C=N/NC(=S)Nc2cccnc2)c1O	HGIII-sPLA2 inh 34 | hGIII sPLA2 conf 21 | 535nm interf inactive
Cc1ccc(-n2c(=O)c(C#N)cc3c(=O)n4ccccc4nc32)cc1	none
Cc1cc2ncn(N)c2cc1C	HGIII-sPLA2 inh 90 | hGIII sPLA2 conf inactive | 535nm interf inactive
CCCC[n+]1ccn(-c2nc3ccccc3nc2[N-]S(=O)(=O)c2ccc(Br)cc2)c1	HGIII-sPLA2 inh 21 | hGIII sPLA2 conf inactive | 535nm interf inactive
CCOC(=O)[C@H]1[C@H]2COc3cc(OC)ccc3[C@@H]2N2C(=O)c3cc(F)c(F)cc3NC(=O)[C@@]12C	HGIII-sPLA2 inh 25 | hGIII sPLA2 conf 20 | 535nm interf inactive
Cc1cccc2nc(CSC(=N)N)c(Br)n12	HGIII-sPLA2 inh 23.6 | hGIII sPLA2 conf inactive | 535nm interf inactive
COc1cccc2sc(NNC(=O)C3COc4ccccc4O3)nc12 (centres undefined)	HGIII-sPLA2 inh 22.5 | hGIII sPLA2 conf 23.9 | 535nm interf inactive
CCOC(=O)N1CCN(C(=O)c2ccc(CNS(=O)(=O)c3ccc(C)cc3)cc2)CC1	none
COc1ccc(C(=O)NC(=S)Nc2cccc(NC(=O)c3ccco3)c2)cc1[N+](=O)[O-]	HGIII-sPLA2 inh 28 | hGIII sPLA2 conf inactive | 535nm interf inactive
O=C(NCC1CCCO1)c1nn2c(C(F)(F)F)cc(-c3ccco3)nc2c1Cl (centres undefined)	none
O=C(COC(=O)c1ncc(Cl)c(Cl)c1Cl)Nc1cccnc1Cl	HGIII-sPLA2 inh 20 | hGIII sPLA2 conf inactive | 535nm interf inactive
CCOC(=O)c1ccc(NC(=O)Nc2ccc(F)cc2)cc1	none
Cc1occc1-c1nnc(SCC(=O)NCc2ccc(Cl)cc2)n1-c1ccccc1	none (no result: CendR NRP1 mod)
COc1ccc(OC)c(S(=O)(=O)N(C)CC(=O)Nc2ccc3c(c2)OCCO3)c1	none
O=c1cc(-c2ccccc2)cc(-c2ccccc2)n1O	HGIII-sPLA2 inh 21 | hGIII sPLA2 conf inactive | 535nm interf inactive
Cc1cccc(C(=O)NC(=S)NNC(=O)c2ccc(Cl)cc2)c1	HGIII-sPLA2 inh 24 | hGIII sPLA2 conf 40 | 535nm interf inactive | 535nm interf DR inactive
CC(C)Oc1ccc(CSC(=N)N)cc1	HGIII-sPLA2 inh 29.0 | hGIII sPLA2 conf inactive | 535nm interf inactive
COc1ccc(C(=O)NC(=S)Nc2ccc(N3CCN(C(C)=O)CC3)cc2)cc1[N+](=O)[O-]	HGIII-sPLA2 inh 21 | hGIII sPLA2 conf inactive | 535nm interf inactive
Cc1cc(C)c2nc(NCc3ccccc3O)sc2c1	none
CCOC(=O)C1(C)CCCCCN1C(=O)c1ccc(N(C)C)cc1 (centres undefined)	HGIII-sPLA2 inh 19 | hGIII sPLA2 conf inactive | 535nm interf inactive
O=C(OCC#CCSc1nnc(-c2cccc3ccccc23)o1)c1ccc(OC(F)F)cc1	none (no result: CendR NRP1 mod, KLK7 zymogen act)
COc1ccccc1C1Nc2cccc3cccc(c23)N1	HGIII-sPLA2 inh 21 | hGIII sPLA2 conf 34 | 535nm interf 12
Cc1cccc(/C=N/NC(=O)c2ccc3c(c2)OCCO3)c1O	HGIII-sPLA2 inh 30 | hGIII sPLA2 conf 19 | 535nm interf inactive
COc1ccc(CNC(=O)CSc2nc3ccc(N)cc3s2)cc1	HGIII-sPLA2 inh 28.5 | hGIII sPLA2 conf inactive | 535nm interf inactive
O=C(N/N=C/c1cc2c3c(c1O)CCCN3CCC2)c1ccccc1O	none
Cc1cc(N2CCN(C(=O)OC(C)(C)C)C[C@H]2C)ccc1N1CC[C@@H](O)C1	none (no result: CendR NRP1 mod)
Cc1ccc2c(c1)c1c3n2CCN(CC#N)C3CCC1 (centres undefined)	HGIII-sPLA2 inh 22 | hGIII sPLA2 conf inactive | 535nm interf inactive
COc1ccc(C2Nc3ccccc3C(=O)N2c2ccc(F)cc2)cc1CSc1ccccn1 (centres undefined)	HGIII-sPLA2 inh 20.1 | hGIII sPLA2 conf inactive | 535nm interf inactive
N#Cc1ccc(/C=C2\CC3(OC(=O)c4ccco4)CCCN2C3)cc1 (centres undefined)	none (no result: CendR NRP1 mod)
CC(=O)N1CCN(C(=O)CSc2cc(C)c(Br)cc2C)CC1	none
CCOC(=O)[C@@]12CCCC=C1N(CCc1ccc(Cl)cc1)C(=O)[C@H]2CC(=O)NCCCCc1ccccc1	none (no result: CendR NRP1 mod)
